Records with an inconclusive call do not appear. The source made the active and inactive calls. The calls were made as follows, unless noted: active = hit-call score of the fitted dose curve at least 0.9, where 1 is the maximum; inconclusive = response in the unintended direction; inactive = score below 0.9.
Legend:
[1] = ATG_M_32_TRANS: Attagene TRANS-FACTORIAL HepG2 Assay for M32 Transcription Factor (Internal Marker) (AID 2282984); details: HepG2 Attagene TRANS M32 internal marker reporter;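 also: transcript level of a background control reporter unit measured by RT-PCR and capillary electrophoresis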
How it was run: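 Fluorescence-detected mRNA induction, HepG2 liver cells, 24 h after dosing. Multiple GAL4-UAS reporter units introduced by transient transfection; background-control endpoint analysed for gain of signal against DMSO.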

[2] = biological target: Nuclear receptor subfamily 4 group A member 2 (Homo sapiens) (UniProt P43354); test: ATG_NURR1_TRANS: Attagene TRANS-FACTORIAL HepG2 Assay for human Nuclear Receptor Related Protein 1 (NURR1) (AID 2282985); details: HepG2 Attagene TRANS reporter, mRNA readout
How it was run: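 Chimeric NR-Gal4 proteins were expressed in human HepG2 cells bearing GAL4-UAS reporter units, and induced reporter mRNA was quantified 24 h post-dosing by RT-PCR and capillary electrophoresis.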

[3] = biological target: Transcriptional activator Myb (Homo sapiens) (UniProt P10242); test: ATG_Myb_CIS: Attagene CIS-FACTORIAL HepG2 Assay for human Myeloblastosis (Myb) Proto-Oncogene Transcription Factor (AID 2282986; active = hit-call score of the fitted dose curve at least 0.9, where 1 is the maximum; inactive = score below 0.9); details: HepG2 Attagene CIS-FACTORIAL Myb reporter transcription; actives raise or lower the signal
How it was run: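 In this HepG2 transient-transfection format, cis-regulated reporter mRNA is quantified 24 h post-dosing by RT-PCR with capillary electrophoresis, fitted bidirectionally to DMSO baseline.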

[4] = biological target: Nuclear respiratory factor 1 (Homo sapiens) (UniProt Q16656); test: ATG_NRF1_CIS: Attagene CIS-FACTORIAL HepG2 Assay for human Nuclear Respiratory Factor 1 (NRF1) Orphan Gene (AID 2282987; active = hit-call score of the fitted dose curve at least 0.9, where 1 is the maximum; inactive = score below 0.9); details: HepG2 NRF1 cis-element reporter, Attagene multiplex; actives raise or lower the signal
How it was run: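 Using DMSO as baseline, gain- or loss-of-signal was fitted for reporter mRNA levels in HepG2 cells transiently transfected with cis-regulated reporter units. Samples were taken 24 h after dosing and read by RT-PCR with capillary electrophoresis.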

[5] = ATG_M_06_TRANS: Attagene TRANS-FACTORIAL HepG2 Assay for M06 Transcription Factor (Internal Marker) (AID 2282983); details: HepG2 Attagene TRANS M06 internal marker reporter;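 also: reporter transcript level by RT-PCR then capillary electrophoresis fluorescence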
How it was run: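 In this multiplexed HepG2 system, compounds are incubated 24 h with cells carrying GAL4-UAS reporter units. Reporter RNA is amplified and resolved by capillary electrophoresis, and induction is scored against DMSO.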

[6] = biological target: Hepatocyte nuclear factor 4-alpha (Homo sapiens) (UniProt P41235); test: ATG_HNF4a_TRANS: Attagene TRANS-FACTORIAL HepG2 Assay for human Hepatocyte Nuclear Factor 4 alpha (HNF4a) (AID 2282982); details: HepG2 HNF4a transactivation reporter, mRNA readout
How it was run: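 Using HepG2 liver cells transfected with GAL4-UAS reporter units, chemical-induced mRNA increases were assessed after 24 hours. Fluorescent RT-PCR fragments were separated by capillary electrophoresis and compared with DMSO negative controls.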

Measured: AC50

Chain of Nuclear receptor subfamily 4 group A member 2 (Homo sapiens) (P43354 whole entry, looked up, the tested form may be a part): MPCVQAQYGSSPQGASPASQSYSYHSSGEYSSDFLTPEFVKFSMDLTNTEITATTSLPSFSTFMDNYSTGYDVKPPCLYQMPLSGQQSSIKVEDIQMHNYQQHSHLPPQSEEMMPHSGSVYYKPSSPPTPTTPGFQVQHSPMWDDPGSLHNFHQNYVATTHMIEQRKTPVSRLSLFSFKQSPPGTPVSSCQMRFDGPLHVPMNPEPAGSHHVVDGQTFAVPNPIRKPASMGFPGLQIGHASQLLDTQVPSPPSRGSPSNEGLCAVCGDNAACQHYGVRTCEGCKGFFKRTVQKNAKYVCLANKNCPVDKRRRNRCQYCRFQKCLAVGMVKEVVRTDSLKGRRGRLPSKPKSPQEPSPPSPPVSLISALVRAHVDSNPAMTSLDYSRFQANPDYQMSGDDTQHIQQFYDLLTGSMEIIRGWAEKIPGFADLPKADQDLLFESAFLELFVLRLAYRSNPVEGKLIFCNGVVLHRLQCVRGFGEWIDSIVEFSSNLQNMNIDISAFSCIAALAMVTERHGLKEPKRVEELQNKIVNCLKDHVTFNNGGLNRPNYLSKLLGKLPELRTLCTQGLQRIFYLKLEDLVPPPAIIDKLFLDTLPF
Chain of Nuclear respiratory factor 1 (Homo sapiens) (Q16656 whole entry, looked up): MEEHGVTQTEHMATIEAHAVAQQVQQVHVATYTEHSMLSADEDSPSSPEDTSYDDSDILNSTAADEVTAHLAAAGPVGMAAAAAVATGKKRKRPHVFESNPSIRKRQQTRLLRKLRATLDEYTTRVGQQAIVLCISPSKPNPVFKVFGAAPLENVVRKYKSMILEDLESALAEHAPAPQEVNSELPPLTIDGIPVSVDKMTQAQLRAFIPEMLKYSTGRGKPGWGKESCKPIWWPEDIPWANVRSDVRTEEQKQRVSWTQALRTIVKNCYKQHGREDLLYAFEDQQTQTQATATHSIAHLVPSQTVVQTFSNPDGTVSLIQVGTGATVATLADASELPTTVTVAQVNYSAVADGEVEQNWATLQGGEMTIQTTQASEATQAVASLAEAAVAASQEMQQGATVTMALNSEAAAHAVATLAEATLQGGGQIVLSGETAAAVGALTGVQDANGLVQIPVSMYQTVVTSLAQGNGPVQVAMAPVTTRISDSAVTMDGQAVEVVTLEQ
Chain of Transcriptional activator Myb (Homo sapiens) (P10242 whole entry, looked up): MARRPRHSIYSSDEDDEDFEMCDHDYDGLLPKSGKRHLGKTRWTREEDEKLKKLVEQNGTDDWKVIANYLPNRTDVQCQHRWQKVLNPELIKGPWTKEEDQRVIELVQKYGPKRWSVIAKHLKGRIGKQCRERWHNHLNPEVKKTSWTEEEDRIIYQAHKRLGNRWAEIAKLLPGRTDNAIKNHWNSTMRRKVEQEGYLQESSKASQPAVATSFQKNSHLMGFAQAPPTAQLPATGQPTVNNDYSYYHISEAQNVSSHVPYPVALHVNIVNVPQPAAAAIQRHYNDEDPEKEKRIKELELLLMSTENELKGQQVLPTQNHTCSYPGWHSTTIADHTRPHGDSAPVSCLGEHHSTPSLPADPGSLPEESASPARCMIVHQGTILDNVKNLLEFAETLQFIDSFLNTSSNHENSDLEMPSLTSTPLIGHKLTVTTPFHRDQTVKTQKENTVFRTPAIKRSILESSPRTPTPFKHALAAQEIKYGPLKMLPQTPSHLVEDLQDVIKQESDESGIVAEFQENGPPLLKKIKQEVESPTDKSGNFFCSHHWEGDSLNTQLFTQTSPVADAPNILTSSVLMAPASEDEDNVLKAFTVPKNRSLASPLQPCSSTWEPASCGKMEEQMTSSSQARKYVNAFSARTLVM
Chain of Hepatocyte nuclear factor 4-alpha (Homo sapiens) (P41235 whole entry, looked up, the tested form may be a part): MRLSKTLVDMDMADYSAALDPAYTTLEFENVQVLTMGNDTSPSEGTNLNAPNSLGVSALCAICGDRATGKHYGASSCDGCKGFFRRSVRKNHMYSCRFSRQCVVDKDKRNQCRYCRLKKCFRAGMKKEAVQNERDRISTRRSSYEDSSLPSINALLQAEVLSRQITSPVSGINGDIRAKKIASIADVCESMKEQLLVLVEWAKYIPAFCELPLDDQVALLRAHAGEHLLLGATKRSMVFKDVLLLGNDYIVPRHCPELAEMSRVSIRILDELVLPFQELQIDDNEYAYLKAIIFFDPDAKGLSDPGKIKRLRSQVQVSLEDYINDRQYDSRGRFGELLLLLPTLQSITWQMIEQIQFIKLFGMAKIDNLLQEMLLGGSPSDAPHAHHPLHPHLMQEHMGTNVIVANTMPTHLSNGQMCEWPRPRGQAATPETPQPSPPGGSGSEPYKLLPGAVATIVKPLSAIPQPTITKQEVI

CCOC(=O)N1CCC(=C2c3ccc(Cl)cc3CCc3cccnc32)CC1
inactive: [1] | [3] | [4]
active: [2] 15.6 µM

CC(CC=O)c1ccccc1 (stereo not drawn)
inactive: [5] | [2] | [3] | [4]

CC(=O)Oc1ccc(C)cc1
inactive: [1] | [2] | [3] | [4]

O=C(O)c1cc(Cl)cc([N+](=O)[O-])c1Cl
not listed: [2]
inactive: all other assays above

C/C=C\C/C=C/CCCCCCCCOC(C)=O
inactive: all assays above

CC(C)CCCC(C)CC=O (stereo not drawn)
not listed: [3]
inactive: all other assays above

CCc1c(C(=O)O)c(=O)cnn1-c1ccc(Cl)cc1
inactive: [2] | [3] | [4]

CCOC(=O)c1ccccc1C(=C1C=C(Br)C(=O)C(Br)=C1)c1cc(Br)c(O)c(Br)c1
not listed: [2]
inactive: all other assays above

CCCCCCCCCCOS(=O)(=O)O
inactive: [3] | [4]

O=C(c1ccccc1)C1CCC1
inactive: [6] | [5] | [3] | [4]

O=C(O)Cc1c(Cl)ccc(Cl)c1Cl
inactive: [6] | [1] | [3] | [4]

CCCCCCC1(C)CCC(=O)O1 (stereo not drawn)
inactive: [6] | [5] | [3] | [4]

O=C(C=Cc1ccccc1)OCc1ccccc1
inactive: all assays above

CCCC(=O)OCc1ccccc1
inactive: [6] | [1] | [3] | [4]

C=CC(=O)OCCC(=O)O
inactive: [6] | [5] | [4]

CC(C)=CC1CC(C)CCO1 (stereo not drawn)
inactive: [6] | [5] | [3] | [4]

NC(=O)OCC(COC(N)=O)c1ccccc1
not listed: [1]
inactive: all other assays above

CCCCCCOc1cc(C)c(O)c(C)c1C
inactive: [6] | [5] | [2] | [3]

Nc1ccc(-c2ccc(F)cc2)cc1
inactive: [6] | [1] | [3] | [4]

Cc1cc(C)c(C)cc1C
inactive: [6] | [3] | [4]

CCOC(=O)[C@H](C)O
not listed: [6]
inactive: all other assays above

NCCCN1CCN(CCCN)CC1
inactive: [1] | [3] | [4]

CC(CC=O)CCCC(C)(C)O (stereo not drawn)
not listed: [3]
inactive: all other assays above

Nc1ccc(N)c(Cl)c1
inactive: [6] | [2] | [4]

O=S(=O)(Oc1ccc(Cl)cc1Cl)c1ccccc1
inactive: [5] | [3] | [4]
active: [2] 35.4 µM

C=CC(C)(C)C
inactive: [1] | [3] | [4]

CCCCOCCOC(=O)COc1nc(Cl)c(Cl)cc1Cl
inactive: [1] | [3] | [4]

O=c1cc[nH]c(=S)[nH]1
not listed: [2]
inactive: all other assays above

C=C(C)C(=O)OCC(C)C
inactive: [6] | [2] | [3] | [4]

COc1ccc([C@@H]2CC(=O)c3c(O)cc(O[C@@H]4O[C@H](CO[C@@H]5O[C@@H](C)[C@H](O)[C@@H](O)[C@H]5O)[C@@H](O)[C@H](O)[C@H]4O)cc3O2)cc1OC
inactive: [5] | [3] | [4]

CCC(C)(C)C1CCCCC1OC(C)=O (stereo not drawn)
not listed: [6]
inactive: all other assays above

CCCCC/C=C\C/C=C\CCCCCCCC(=O)OC
inactive: [6] | [5] | [2]
active: [3] 162 µM | [4] 171 µM

O=C(/C=C/C=C/c1ccc2c(c1)OCO2)N1CCCCC1
not listed: [6]
inactive: all other assays above

OC1OCCOC1O (stereo not drawn)
inactive: [5] | [3] | [4]

Cc1cccc(N)n1
inactive: [6] | [5] | [3] | [4]

CCCC(C)CCC(C)=O (stereo not drawn)
not listed: [1]
inactive: all other assays above

Cc1cc(=O)n(-c2ccccc2)n1C
inactive: [5] | [2] | [3] | [4]

CCCCCCCCCCOC(C)=O
inactive: [6] | [5] | [2] | [3]

CCO[Si](C)(OCC)OCC
inactive: [5] | [3] | [4]

CCN(CCO)c1cccc(C)c1
inactive: [1] | [2] | [3] | [4]
